Data on 39 compounds can be found in PubChem BioAssay (NCI).

The panel holds about 83,000 compounds, 20% with a hit somewhere; the sample as a whole holds those more often.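 Activity criterion: percent growth below 10, measured after cells in 96-well plates were exposed to a single compound concentration for 48 hours.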 Calls of active or inactive are those of the source.

For the first assay, the system named is CAKI-1 renal. The experiment in a line: NCI-60 one-dose screen, 48 h (100 = growth as untreated, 0 = no growth, -100 = all killed). The conditions noted are these: 10 µM unless noted.
In the case of `CN1C(=O)N(C)C2C1NN=c1s/c(=C\c3ccc(Cl)cc3Cl)c(=O)n12` (stereo unspecified), the growth was 40.9% (inactive).

As for `COc1ccc2occ(C3=C(c4c[nH]c5ccccc45)C(=O)NC3=O)c2c1`, the growth is 36.6% (inactive). On the same count and under the same terms, the result for `CCN1CCN(C(=S)SCC(=O)Nc2nc3ccc(C)cc3s2)CC1` reads 87.2% (inactive).

Consider `Cc1c(-c2csc(-n3nc(C(F)(F)F)cc3C(F)(F)F)n2)no[n+]1[O-]`, for which the growth was 87.6% (inactive).

On to `N#C/C(=C\c1c(-c2ccccc2)[nH]c2ccccc12)S(=O)(=O)c1ccccc1`, for which the growth is 41.5% (inactive).

As for `CC(=O)O[C@@H]1/C=C/C(=O)N[C@@H](C)CCC/C=C/[C@@H]2CCC[C@H]21`, the growth was 98.9% (inactive). Take `CN1C(=O)N(C)C2C1NN=c1s/c(=C\c3ccc([N+](=O)[O-])cc3)c(=O)n12` (stereo unspecified): the growth was 40.2% (inactive). `O=C(N=Nc1c(O)[nH]c2ccccc12)c1oc2ccccc2c1CN1CCN(c2ccccc2)CC1`: the growth is 32.9% (inactive). For the compound `COC(=O)/C(=C\c1c(-c2ccccc2)[nH]c2ccccc12)S(C)(=O)=O`, the growth is 46.4% (inactive). `COc1ccccc1C1=C(Br)C(=O)c2nc(C)ccc2C1=O`: the growth was 98.4% (inactive). For `Cc1cccc2c(=O)c3c(sc12)c(N1CCNCC1)nc1ccccc13`, the growth is 54.8% (inactive). Take `CCN(CC)CCNC(=O)C(Cl)=C1C(Cl)=C(Cl)C(Cl)=C1Cl`: the growth was 6.11% (active). Same read-out and setting: the result for `N#CC(C#N)=Cc1c(-c2ccccc2)[nH]c2ccccc12` reads 38.6% (inactive).

Take `C=CCN1C(=O)/C(=c2\sc3n(c2=O)NC2C(N=3)N(CC)C(=O)N2CC)c2ccccc21` (stereo unspecified): the growth is 42.3% (inactive). Same read-out and setting: the result for `CC(C)Cn1c2c(c(=S)[nH]c1=O)CCC2` reads 89.1% (inactive); that for `COC(=O)/C(=C\c1c(C)[nH]c2ccccc12)S(=O)(=O)c1ccccc1`, 27% (inactive); that for `CCCCN1CCN(c2ccc3nc(-c4ccc5nc(-c6ccc(C(F)(F)F)cc6)[nH]c5c4)[nH]c3c2)CC1`, -77.1% (active). Still for that read-out and setting: the value for `CN1C(=O)N(C)C2C1NN=c1s/c(=C\c3c[nH]c4ccccc34)c(=O)n12` (stereo unspecified) was 81.7% (inactive); that for `Cc1ccc2c(n1)C(=O)C(Oc1ccc(Br)cc1)=CC2=O` was 97.5% (inactive). As to `COc1cc(/C=C2\Oc3cc(OCCCN4CCCC4)ccc3C2=O)cc(OC)c1`, the growth was 58.6% (inactive). Still for that read-out and setting: the value for `Cc1cccc(NC(=O)c2sc3nc4c(cc3c2N)CCCC4)c1C` was 34.8% (inactive); that for `CCN1C(=O)N(CC)C2Nn3c(s/c(=C4\C(=O)N(C(C)C)c5ccccc54)c3=O)=NC21` (stereo unspecified) was 45.9% (inactive); that for `O=C1/C=C/[C@@H](O)[C@@H]2C[C@@H](O)C[C@H]2/C=C/CCCCO1` was 18.4% (inactive).

`CCOC(=O)c1sc(-c2ccc(OS(=O)(=O)c3ccc(Br)s3)c(C=O)c2)nc1C`: the growth was 3.48% (active). As to `CNCCNc1nc2ccccc2c2c(=O)c3cccc(C)c3sc12`, the growth was 17.9% (inactive). As for `O=C(CN1C=NC2C(N3CCOCC3)=NC=NC21)c1ccc(Br)cc1` (stereo unspecified), the growth was 85.4% (inactive). The same measure, in the same setting: the result for `COc1ccc(OC)c(NC(=O)/C(C#N)=C/c2ccco2)c1` reads 90.4% (inactive); that for `CCN1C(=O)N(CC)C2C1NN=c1s/c(=C3\C(=O)N(CC(C)(C)C)c4ccccc43)c(=O)n12` (stereo unspecified), 38.5% (inactive); that for `CCN1C(=O)N(c2ccccc2)C2NN=c3s/c(=C4\C(=O)N(C(C)C)c5ccccc54)c(=O)n3C21` (stereo unspecified), 49.1% (inactive). Consider `COc1ccc(C2=C(c3cccc(OC)c3)C(=O)c3ccc(C)nc3C2=O)cc1`, for which the growth is 34.2% (inactive).

`CN1C(=O)N(C)C2Nn3c(s/c(=C\c4ccc(Cl)cc4Cl)c3=O)=NC21` (stereo unspecified): the growth is 48.4% (inactive).

For the compound `COc1cccc(C(=O)Cn2cc(/C=C(\C#N)S(=O)(=O)c3ccccc3)c3ccccc32)c1`, the growth was 118% (inactive). Regarding `CCCN1C(=O)N(CCC)C2C1NN=c1s/c(=C3\C(=O)N(C(C)C)c4ccccc43)c(=O)n12` (stereo unspecified), the growth is 31.7% (inactive). As for `N#C/C(=C\c1c(-c2ccccc2)[nH]c2ccccc12)C(=O)c1ccccc1`, the growth was 42.4% (inactive). For `COC(=O)/C(CCC=C(C)C)=C1\[C@@H](OC(C)=O)C[C@@]2(C)[C@H]1CC(=O)[C@H]1[C@@]3(C)CC[C@H](NCc4ccccc4)[C@@H](C)[C@@H]3CC[C@@]12C`, the growth is 86.8% (inactive). In the case of `O=C1C(=O)c2c(ccc3ccccc23)-c2ccccc21`, the growth is -17% (active). Consider `CCOC(=O)c1ccc(N=Cc2sc(=O)[nH]c2O)cc1`, for which the growth is 88.1% (inactive). As for `COC(=O)c1c2c(c(C)[n+]([O-])c1C)C(=O)C(NCc1ccc(Br)cc1)=CC2=O`, the growth was 46.4% (inactive). As for `COc1ccc2[nH]c(O)c(N=NC(=O)c3oc4ccccc4c3C)c2c1`, the growth was -51.7% (active).

The test system of another assay is A498 renal. The assay is described as above. The note with it: 10 µM unless noted.
Consider `CCN1CCN(C(=S)SCC(=O)Nc2nc3ccc(C)cc3s2)CC1`, for which the growth was 126% (inactive). Turning to `N#C/C(=C\c1c(-c2ccccc2)[nH]c2ccccc12)S(=O)(=O)c1ccccc1`, the growth was 24.2% (inactive). Take `CC(=O)O[C@@H]1/C=C/C(=O)N[C@@H](C)CCC/C=C/[C@@H]2CCC[C@H]21`: the growth was 121% (inactive).

As to `COC(=O)/C(=C\c1c(-c2ccccc2)[nH]c2ccccc12)S(C)(=O)=O`, the growth was 29% (inactive).

As to `CCN(CC)CCNC(=O)C(Cl)=C1C(Cl)=C(Cl)C(Cl)=C1Cl`, the growth is 71.8% (inactive). As for `N#CC(C#N)=Cc1c(-c2ccccc2)[nH]c2ccccc12`, the growth was -3.79% (active). For `COC(=O)/C(=C\c1c(C)[nH]c2ccccc12)S(=O)(=O)c1ccccc1`, the growth is -3.18% (active).

`Cc1cccc(NC(=O)c2sc3nc4c(cc3c2N)CCCC4)c1C`: the growth was 4.01% (active). On to `CCN1C(=O)N(CC)C2Nn3c(s/c(=C4\C(=O)N(C(C)C)c5ccccc54)c3=O)=NC21` (stereo unspecified), for which the growth is 37.4% (inactive). As to `O=C1/C=C/[C@@H](O)[C@@H]2C[C@@H](O)C[C@H]2/C=C/CCCCO1`, the growth was -25.5% (active). Take `CCOC(=O)c1sc(-c2ccc(OS(=O)(=O)c3ccc(Br)s3)c(C=O)c2)nc1C`: the growth was 65.3% (inactive). For the compound `COc1ccc(OC)c(NC(=O)/C(C#N)=C/c2ccco2)c1`, the growth is 101% (inactive).

Turning to `COc1cccc(C(=O)Cn2cc(/C=C(\C#N)S(=O)(=O)c3ccccc3)c3ccccc32)c1`, the growth was -75.9% (active).

For `N#C/C(=C\c1c(-c2ccccc2)[nH]c2ccccc12)C(=O)c1ccccc1`, the growth was 57.9% (inactive). On to `COC(=O)/C(CCC=C(C)C)=C1\[C@@H](OC(C)=O)C[C@@]2(C)[C@H]1CC(=O)[C@H]1[C@@]3(C)CC[C@H](NCc4ccccc4)[C@@H](C)[C@@H]3CC[C@@]12C`, for which the growth is 91.9% (inactive). Regarding `O=C1C(=O)c2c(ccc3ccccc23)-c2ccccc21`, the growth is 108% (inactive). Turning to `CCOC(=O)c1ccc(N=Cc2sc(=O)[nH]c2O)cc1`, the growth is 110% (inactive).
